# Results reported in the supplement of paper PMC8728848.
# About 410 targets per protein were measured; listed, in parts, are those with the strongest signals and a random draw of the rest.
# Columns and labels:
# Assay in all cases: glycan array binding signal (z-score within array); higher = stronger binding
# Settings in all cases: glycan notation: IUPAC condensed, linker removed
# [1] = biological target: Gal(b1-4)GlcNAc(b1-3)GalNAc
# Method in brief: (§1)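 The binding signal is a Z-score computed within each array and averaged over linkers. Arrays of the same protein sequence at different concentrations or buffers were also averaged together. Data originate from 3228 arrays in the Consortium for Functional Glycomics database, kept only where the protein sequence was available.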
# Gal6S(b1-3)GlcNAc = biological target: Gal6S(b1-3)GlcNAc
# Method in brief: as §1
# [2] = biological target: GalNAc(a1-3)GalNAc(b1-3)Gal(a1-4)Gal(b1-4)Glc
# Method in brief: as §1
# Glc(b1-6)Glc = biological target: Glc(b1-6)Glc
# Method in brief: as §1
# GlcNAc(b1-3)Fuc = biological target: GlcNAc(b1-3)Fuc
# Method in brief: as §1
# [3] = biological target: GlcNAc(b1-3)Gal(b1-4)GlcNAc(b1-2)Man(a1-3)[GlcNAc(b1-3)Gal(b1-4)GlcNAc(b1-2)Man(a1-6)]Man(b1-4)GlcNAc(b1-4)[Fuc(a1-6)]GlcNAc
# Method in brief: as §1
# [4] = biological target: GlcNAc(b1-3)Gal(b1-4)GlcNAc(b1-3)Gal(b1-4)GlcNAc(b1-2)Man(a1-3)[GlcNAc(b1-3)Gal(b1-4)GlcNAc(b1-3)Gal(b1-4)GlcNAc(b1-2)Man(a1-6)]Man(b1-4)GlcNAc(b1-4)[Fuc(a1-6)]GlcNAc
# Method in brief: as §1
# [5] = biological target: GlcNAc(b1-3)Gal(b1-4)GlcNAc(b1-3)Gal(b1-4)GlcNAc(b1-2)[GlcNAc(b1-3)Gal(b1-4)GlcNAc(b1-3)Gal(b1-4)GlcNAc(b1-6)]Man(a1-6)[GlcNAc(b1-3)Gal(b1-4)GlcNAc(b1-3)Gal(b1-4)GlcNAc(b1-2)Man(a1-3)]Man(b1-4)GlcNAc(b1-4)[Fuc(a1-6)]GlcNAc
# Method in brief: as §1
# [6] = biological target: GlcNAc(b1-3)Gal(b1-4)GlcNAc(b1-3)Gal(b1-4)GlcNAc(b1-3)Gal(b1-4)GlcNAc(b1-3)Gal(b1-4)GlcNAc(b1-2)Man(a1-3)[GlcNAc(b1-3)Gal(b1-4)GlcNAc(b1-3)Gal(b1-4)GlcNAc(b1-3)Gal(b1-4)GlcNAc(b1-3)Gal(b1-4)GlcNAc(b1-2)Man(a1-6)]Man(b1-4)GlcNAc(b1-4)[Fuc(a1-6)]GlcNAc
# Method in brief: as §1
# GlcNAc(b1-3)Man = biological target: GlcNAc(b1-3)Man
# Method in brief: as §1
# [7] = biological target: Neu5Ac(a2-3)Gal(b1-3)GalNAc(b1-3)Gal(a1-4)Gal(b1-4)Glc
# Method in brief: as §1
# Neu5Ac(a2-3)Gal(b1-4)Glc = biological target: Neu5Ac(a2-3)Gal(b1-4)Glc
# Method in brief: as §1
# [8] = biological target: Neu5Ac(a2-3)Gal(b1-4)GlcNAc(b1-2)Man
# Method in brief: as §1
# [9] = biological target: Neu5Ac(a2-3)Gal(b1-4)GlcNAc(b1-3)Gal(b1-4)GlcNAc(b1-3)Gal(b1-4)GlcNAc(b1-2)Man(a1-3)[Neu5Ac(a2-3)Gal(b1-4)GlcNAc(b1-3)Gal(b1-4)GlcNAc(b1-3)Gal(b1-4)GlcNAc(b1-2)Man(a1-6)]GalNAc
# Method in brief: as §1
# Neu5Ac(a2-6)Gal = biological target: Neu5Ac(a2-6)Gal
# Method in brief: as §1
# [10] = biological target: Neu5Ac(a2-6)Gal(b1-3)GlcNAc(b1-3)[Gal(b1-4)GlcNAc(b1-6)]Gal(b1-4)Glc
# Method in brief: as §1
# [11] = biological target: Neu5Ac(a2-6)Gal(b1-4)GlcNAc(b1-2)Man(a1-3)[GlcNAc(b1-4)][Neu5Ac(a2-6)Gal(b1-4)GlcNAc(b1-2)Man(a1-6)]Man(b1-4)GlcNAc(b1-4)GlcNAc
# Method in brief: as §1
# [12] = biological target: Neu5Ac(a2-6)Gal(b1-4)GlcNAc(b1-2)Man(a1-3)[Neu5Ac(a2-6)Gal(b1-4)GlcNAc(b1-2)Man(a1-6)]Man(b1-4)GlcNAc(b1-4)[Fuc(a1-6)]GlcNAc
# Method in brief: as §1
# [13] = biological target: Neu5Ac(a2-6)Gal(b1-4)GlcNAc(b1-2)[Neu5Ac(a2-6)Gal(b1-4)GlcNAc(b1-4)]Man(a1-3)[GlcNAc(b1-4)][Neu5Ac(a2-6)Gal(b1-4)GlcNAc(b1-4)Man(a1-6)]Man(b1-4)GlcNAc(b1-4)GlcNAc
# Method in brief: as §1
# [14] = biological target: Neu5Ac(a2-6)Gal(b1-4)GlcNAc(b1-3)Gal(b1-4)GlcNAc(b1-3)GalNAc
# Method in brief: as §1
# Neu5Ac(a2-8)Neu5Ac = biological target: Neu5Ac(a2-8)Neu5Ac
# Method in brief: as §1
# [15] = biological target: Neu5Ac(a2-8)Neu5Ac(a2-3)Gal(b1-3)GalNAc(b1-4)[Neu5Ac(a2-8)Neu5Ac(a2-3)]Gal(b1-4)Glc
# Method in brief: as §1
# [16] = biological target: Neu5Gc(a2-8)Neu5Gc(a2-3)Gal(b1-4)GlcNAc(b1-3)Gal(b1-4)GlcNAc
# Method in brief: as §1
binder,measurement,setting,value
B725 (Bifidobacterium sp) (protein) MNNTTRAVIATAAIGALLIPLAGCGNTTTSSGKTELTVWSWDASIDRAAKSFMKANPDITVKVSNVGSTEETYTALNNAAQAGSGLPDVTLIEYLAIPQFVHSDTLMDLSKVYNTAKLKDTFTPGTWNSVNINGGLYAMPADSGPMAYFYDKDVFDKAGISEPPTTWDEFYEDAKKIRATGSYITSDSGDAGLFNAMMWAMGGHAYKLNDDKLTINIAKDKGAQRFMDLWQKMRDEDLIDVHTKTWTDDWMKSLGDGSIASLISGAWMANNLLQGVPQATGKFRVALLPTIDGTPINGEYGGSGLAITKKIPDGKLDAAKKFVEYVTTNDEGIDARVSNGSFPATTKTLNQKDFLAKTTLRNTDGSDNEFFGGQKYNEIFSQAAKDVTGKWEFLPFEPYARSVYNDNMGSFFAGKTSFRTAADNWQKALKDYAKDQGFTVQ,glycan array binding signal (z-score),[1],0.358
same,glycan array binding signal (z-score),Gal6S(b1-3)GlcNAc,-0.217
same,glycan array binding signal (z-score),[2],-0.209
same,glycan array binding signal (z-score),Glc(b1-6)Glc,-0.219
same,glycan array binding signal (z-score),GlcNAc(b1-3)Fuc,-0.207
same,glycan array binding signal (z-score),[3],-0.131
same,glycan array binding signal (z-score),[4],-0.216
same,glycan array binding signal (z-score),[5],-0.203
same,glycan array binding signal (z-score),[6],0.138
same,glycan array binding signal (z-score),GlcNAc(b1-3)Man,-0.204
same,glycan array binding signal (z-score),[7],-0.221
same,glycan array binding signal (z-score),Neu5Ac(a2-3)Gal(b1-4)Glc,-0.228
same,glycan array binding signal (z-score),[8],-0.207
same,glycan array binding signal (z-score),[9],-0.042
same,glycan array binding signal (z-score),Neu5Ac(a2-6)Gal,-0.222
same,glycan array binding signal (z-score),[10],-0.205
same,glycan array binding signal (z-score),[11],-0.227
same,glycan array binding signal (z-score),[12],-0.217
same,glycan array binding signal (z-score),[13],-0.212
same,glycan array binding signal (z-score),[14],-0.214
same,glycan array binding signal (z-score),Neu5Ac(a2-8)Neu5Ac,-0.215
same,glycan array binding signal (z-score),[15],-0.2
same,glycan array binding signal (z-score),[16],-0.198
